From the supplement of paper PMC12067093, “Discovery and optimisation of a covalent ligand for TRIM25 and its application to targeted protein ubiquitination” (Chemical Science, 2025)
The full data set covers some 21,000 targets. This sample favours those with the largest changes.

Compound: Cc1cc(ccc1-c1ccccc1)C(=O)N1CCCN(CC1)C(=O)CCl [compound 10]
Test: probe-labelled cysteine peptide fold change vs DMSO (competition) (log2 fold change); higher = less target engagement (more negative = stronger competition)
Settings: THP-1, incubation time: 4 h
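Further: competitive profiling in live THP-1 cells: cysteine peptides tagged with an iodoacetamide desthiobiotin (IA-DTB) probe, intensity after compound treatment relative to DMSO-treated cells.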

UniProt Q8NHP8, sequence (Q8NHP8 whole entry, looked up): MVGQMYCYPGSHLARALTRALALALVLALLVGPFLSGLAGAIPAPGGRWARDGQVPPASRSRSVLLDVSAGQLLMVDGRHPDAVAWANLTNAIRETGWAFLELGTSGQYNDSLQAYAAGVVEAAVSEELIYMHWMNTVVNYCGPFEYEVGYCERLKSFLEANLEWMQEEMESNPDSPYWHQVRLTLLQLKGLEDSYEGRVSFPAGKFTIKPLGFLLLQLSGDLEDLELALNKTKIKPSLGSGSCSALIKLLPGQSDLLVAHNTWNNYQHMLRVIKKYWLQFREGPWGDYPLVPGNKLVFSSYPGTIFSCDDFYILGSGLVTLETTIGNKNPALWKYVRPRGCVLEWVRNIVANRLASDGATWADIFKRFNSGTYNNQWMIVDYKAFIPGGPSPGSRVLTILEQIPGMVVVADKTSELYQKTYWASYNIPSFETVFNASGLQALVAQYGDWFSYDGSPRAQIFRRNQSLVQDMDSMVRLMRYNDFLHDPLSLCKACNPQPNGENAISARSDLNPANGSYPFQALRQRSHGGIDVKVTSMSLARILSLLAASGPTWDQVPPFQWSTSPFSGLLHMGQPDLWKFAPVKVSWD
UniProt P30101, sequence (P30101 whole entry, looked up): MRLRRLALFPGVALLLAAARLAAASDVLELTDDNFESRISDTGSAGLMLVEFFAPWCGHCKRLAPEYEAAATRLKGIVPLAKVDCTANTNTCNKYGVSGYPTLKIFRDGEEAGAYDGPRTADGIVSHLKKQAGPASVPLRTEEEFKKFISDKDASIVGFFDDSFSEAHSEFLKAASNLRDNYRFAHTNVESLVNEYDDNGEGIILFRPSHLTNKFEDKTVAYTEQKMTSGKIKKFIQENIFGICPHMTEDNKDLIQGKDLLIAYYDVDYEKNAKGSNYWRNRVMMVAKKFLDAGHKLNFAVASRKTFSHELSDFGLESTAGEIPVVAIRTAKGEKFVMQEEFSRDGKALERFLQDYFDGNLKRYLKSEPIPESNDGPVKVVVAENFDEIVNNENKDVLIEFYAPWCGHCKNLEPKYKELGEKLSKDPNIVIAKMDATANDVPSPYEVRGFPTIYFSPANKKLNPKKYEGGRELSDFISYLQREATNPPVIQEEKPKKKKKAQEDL
UniProt Q01970, sequence (Q01970 whole entry, looked up): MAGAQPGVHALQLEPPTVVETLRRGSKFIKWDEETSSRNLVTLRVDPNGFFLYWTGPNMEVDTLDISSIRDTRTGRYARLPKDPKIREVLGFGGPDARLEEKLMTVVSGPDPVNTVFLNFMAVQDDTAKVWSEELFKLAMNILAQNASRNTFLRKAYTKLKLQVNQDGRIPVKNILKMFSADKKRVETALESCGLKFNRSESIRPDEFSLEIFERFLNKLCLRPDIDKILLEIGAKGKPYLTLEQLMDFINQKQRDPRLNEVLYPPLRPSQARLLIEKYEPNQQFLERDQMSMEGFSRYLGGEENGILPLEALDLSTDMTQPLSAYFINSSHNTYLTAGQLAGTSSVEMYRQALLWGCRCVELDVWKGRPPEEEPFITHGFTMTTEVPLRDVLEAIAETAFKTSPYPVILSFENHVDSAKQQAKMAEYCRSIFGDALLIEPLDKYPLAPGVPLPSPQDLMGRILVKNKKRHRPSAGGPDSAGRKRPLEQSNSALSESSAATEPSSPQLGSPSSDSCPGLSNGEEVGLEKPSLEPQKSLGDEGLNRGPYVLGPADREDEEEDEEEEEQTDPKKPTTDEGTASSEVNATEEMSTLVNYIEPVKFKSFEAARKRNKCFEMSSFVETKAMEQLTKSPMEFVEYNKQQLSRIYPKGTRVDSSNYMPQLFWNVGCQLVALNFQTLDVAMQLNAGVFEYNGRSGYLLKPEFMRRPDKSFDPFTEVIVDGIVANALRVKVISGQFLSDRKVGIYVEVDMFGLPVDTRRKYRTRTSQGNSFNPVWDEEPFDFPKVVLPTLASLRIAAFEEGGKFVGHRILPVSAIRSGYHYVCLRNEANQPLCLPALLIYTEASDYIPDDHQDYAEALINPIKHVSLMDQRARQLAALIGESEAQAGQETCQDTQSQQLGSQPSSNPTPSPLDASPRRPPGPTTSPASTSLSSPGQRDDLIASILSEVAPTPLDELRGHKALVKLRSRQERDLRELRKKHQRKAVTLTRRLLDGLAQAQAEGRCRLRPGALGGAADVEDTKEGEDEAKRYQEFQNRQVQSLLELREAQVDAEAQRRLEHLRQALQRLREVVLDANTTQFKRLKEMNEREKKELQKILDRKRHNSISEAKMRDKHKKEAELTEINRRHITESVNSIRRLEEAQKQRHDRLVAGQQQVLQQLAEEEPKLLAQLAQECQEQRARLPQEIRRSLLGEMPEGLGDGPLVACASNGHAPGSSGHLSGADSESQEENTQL
UniProt Q9UBT6, sequence (Q9UBT6 whole entry, looked up): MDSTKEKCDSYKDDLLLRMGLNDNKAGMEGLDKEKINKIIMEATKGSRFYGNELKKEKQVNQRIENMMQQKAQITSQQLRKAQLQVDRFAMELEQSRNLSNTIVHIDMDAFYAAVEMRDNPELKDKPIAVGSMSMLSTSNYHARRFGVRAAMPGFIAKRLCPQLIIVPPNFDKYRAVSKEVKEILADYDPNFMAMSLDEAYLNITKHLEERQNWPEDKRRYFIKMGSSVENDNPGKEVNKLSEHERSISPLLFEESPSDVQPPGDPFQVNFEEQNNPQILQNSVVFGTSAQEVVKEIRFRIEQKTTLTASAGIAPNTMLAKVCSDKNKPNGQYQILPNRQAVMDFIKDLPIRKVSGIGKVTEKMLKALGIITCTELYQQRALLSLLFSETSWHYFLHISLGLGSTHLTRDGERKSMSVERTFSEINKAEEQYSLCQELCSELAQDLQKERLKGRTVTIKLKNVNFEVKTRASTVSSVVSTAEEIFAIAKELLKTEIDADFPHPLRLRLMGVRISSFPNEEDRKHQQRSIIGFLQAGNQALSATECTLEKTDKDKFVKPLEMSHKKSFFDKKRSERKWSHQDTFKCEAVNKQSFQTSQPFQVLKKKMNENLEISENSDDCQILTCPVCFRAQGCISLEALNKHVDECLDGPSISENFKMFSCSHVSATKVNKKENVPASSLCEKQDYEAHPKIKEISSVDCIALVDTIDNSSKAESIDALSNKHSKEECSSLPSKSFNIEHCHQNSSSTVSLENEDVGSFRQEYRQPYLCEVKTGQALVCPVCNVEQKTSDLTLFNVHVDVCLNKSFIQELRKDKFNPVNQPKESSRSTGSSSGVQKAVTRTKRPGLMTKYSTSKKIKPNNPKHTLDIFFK
UniProt P07737, sequence (P07737 whole entry, looked up): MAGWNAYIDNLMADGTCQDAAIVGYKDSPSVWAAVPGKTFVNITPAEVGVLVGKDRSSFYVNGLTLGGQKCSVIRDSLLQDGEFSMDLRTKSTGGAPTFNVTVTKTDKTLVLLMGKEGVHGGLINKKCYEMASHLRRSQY
UniProt Q15172, sequence (Q15172 whole entry): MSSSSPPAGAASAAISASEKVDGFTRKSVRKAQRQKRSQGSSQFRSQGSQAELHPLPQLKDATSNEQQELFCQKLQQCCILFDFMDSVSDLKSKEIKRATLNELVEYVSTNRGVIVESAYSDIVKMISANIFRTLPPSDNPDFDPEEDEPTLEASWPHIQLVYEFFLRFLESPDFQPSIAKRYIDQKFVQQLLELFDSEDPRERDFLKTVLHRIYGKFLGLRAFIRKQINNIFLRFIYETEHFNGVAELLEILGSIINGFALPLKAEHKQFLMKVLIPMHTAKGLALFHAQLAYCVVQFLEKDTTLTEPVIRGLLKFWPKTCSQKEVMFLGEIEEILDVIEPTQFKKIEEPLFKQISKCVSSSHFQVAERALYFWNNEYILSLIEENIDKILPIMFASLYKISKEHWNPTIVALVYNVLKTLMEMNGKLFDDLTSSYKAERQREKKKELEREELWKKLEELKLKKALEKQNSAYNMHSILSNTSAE
UniProt P08567, sequence (P08567 whole entry, looked up): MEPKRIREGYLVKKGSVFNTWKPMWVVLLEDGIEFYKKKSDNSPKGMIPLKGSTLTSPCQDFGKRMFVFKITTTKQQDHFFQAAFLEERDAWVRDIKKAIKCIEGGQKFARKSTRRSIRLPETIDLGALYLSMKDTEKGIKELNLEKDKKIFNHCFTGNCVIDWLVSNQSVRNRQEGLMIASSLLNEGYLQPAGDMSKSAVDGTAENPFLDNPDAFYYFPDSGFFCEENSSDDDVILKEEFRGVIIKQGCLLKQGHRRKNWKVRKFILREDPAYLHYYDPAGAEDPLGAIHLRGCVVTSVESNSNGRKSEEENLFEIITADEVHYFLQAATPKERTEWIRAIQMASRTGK
UniProt Q96BP3, sequence (Q96BP3 whole entry, looked up): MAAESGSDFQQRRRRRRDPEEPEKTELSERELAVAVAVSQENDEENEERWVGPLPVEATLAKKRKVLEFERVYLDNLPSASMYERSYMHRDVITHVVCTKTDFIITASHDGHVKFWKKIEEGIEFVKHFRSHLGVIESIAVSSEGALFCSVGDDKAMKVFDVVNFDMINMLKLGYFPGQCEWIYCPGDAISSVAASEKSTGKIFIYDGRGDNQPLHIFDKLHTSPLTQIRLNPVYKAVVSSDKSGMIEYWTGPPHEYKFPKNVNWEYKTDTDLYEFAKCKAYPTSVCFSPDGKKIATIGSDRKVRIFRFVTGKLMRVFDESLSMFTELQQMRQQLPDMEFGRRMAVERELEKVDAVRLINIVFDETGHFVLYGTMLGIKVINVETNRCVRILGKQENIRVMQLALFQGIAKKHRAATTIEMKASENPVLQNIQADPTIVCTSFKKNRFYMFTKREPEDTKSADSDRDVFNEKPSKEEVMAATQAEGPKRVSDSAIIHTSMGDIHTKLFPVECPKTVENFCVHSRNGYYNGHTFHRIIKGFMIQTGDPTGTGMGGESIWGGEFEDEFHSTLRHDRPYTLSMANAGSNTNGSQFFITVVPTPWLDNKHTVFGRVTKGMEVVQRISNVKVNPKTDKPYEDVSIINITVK

Target	probe-labelled cysteine peptide fold change (10 µM)	probe-labelled cysteine peptide fold change (50 µM)
POLE_Q07864_600_HALEEEEKVPVEQVTNFEEVCDEIK (UniProt Q07864)	-0.247	-1.05
PFN1_P07737_128_KCYEMASHLRR (UniProt P07737)	-0.531	-0.695
PELP1_Q8IZL8_71_SAPHLPGLMCLLR (UniProt Q8IZL8)	-1.13	-0.883
PDIA3_P30101_85+92_VDCTANTNTCNK (UniProt P30101)	-0.107	-0.048
PLCB3_Q01970_360_CVELDVWK (UniProt Q01970)	0.0505	-0.317
PLEK_P08567_295_GCVVTSVESNSNGR (UniProt P08567)	-0.14	-0.138
POLK_Q9UBT6_545_SIIGFLQAGNQALSATECTLEK (UniProt Q9UBT6)	-0.695	-0.377
PKN3_Q6P5Z2_131_QGAENMTHTCASGTPK (UniProt Q6P5Z2)	-0.00333	-0.199
PPP2R5A_Q15172_72_DATSNEQQELFCQK (UniProt Q15172)	0.0287	-0.096
PPWD1_Q96BP3_287_AYPTSVCFSPDGK (UniProt Q96BP3)	0.0829	0.156
PPA1_Q15181_114_HTGCCGDNDPIDVCEIGSK (UniProt Q15181)	0.105	0.181
PCID2_Q5JVF3_152_VCASDTR (UniProt Q5JVF3)	0.19	0.0189
PLBD2_Q8NHP8_492_YNDFLHDPLSLCK (UniProt Q8NHP8)	0.0964	-0.267
PPP4C_P60510_130_QITQVYGFYDECLRK<|>PPP2CB_P62714_133_QITQVYGFYDECLRK<|>PPP2CA_P67775_133_QITQVYGFYDECLRK (UniProt P67775+P62714+P60510)	0.0312	-0.109
